An excerpt weighted towards active compounds, which were near 2.9% of everything screened.
ALOX12 inh: Primary qHTS assay for inhibitors of human arachidonate 12S-lipoxygenase (ALOX12): Round 2 | Polyunsaturated fatty acid lipoxygenase ALOX12 (Homo sapiens), P18054 | purified 12hLO, xylenol orange hydroperoxide absorbance | Potency, µM (doses to about 108 µM), without a hit: at the top dose activity change, negative = inhibition, most hits filed as inhibitors | 580,000 tested, 1.1% active | AID 1671190, 2021; also: potency is read from the fitted curve at half-maximal effect; % is scaled to controls: 0 for no effect and ±100 for the full control effect
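Hydroperoxide product was detected by ferrous iron/xylenol orange as the 573 to 405 nm absorbance ratio. Arachidonic acid at 40 uM (final) was turned over for 30 min at room temperature by 150 nM human 12hLO, pH 7.0 Hepes buffer, after 15 min compound preincubation.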
POLK inh: qHTS for Inhibitors of Polymerase Kappa | 400,000 tested, 0.53% active | Potency, µM (top dose mostly 107 µM), inactives show at the top dose activity, negative = inhibition, most hits filed as inhibitors | DNA polymerase kappa (Homo sapiens), Q9UBT6 | purified Pol kappa, fluorescent DNA synthesis assay, 10 min; also: potency is read from the fitted curve at half-maximal effect; % is scaled to controls: 0 for no effect and ±100 for the full control effect
Target sequence (Q9UBT6 whole entry, looked up): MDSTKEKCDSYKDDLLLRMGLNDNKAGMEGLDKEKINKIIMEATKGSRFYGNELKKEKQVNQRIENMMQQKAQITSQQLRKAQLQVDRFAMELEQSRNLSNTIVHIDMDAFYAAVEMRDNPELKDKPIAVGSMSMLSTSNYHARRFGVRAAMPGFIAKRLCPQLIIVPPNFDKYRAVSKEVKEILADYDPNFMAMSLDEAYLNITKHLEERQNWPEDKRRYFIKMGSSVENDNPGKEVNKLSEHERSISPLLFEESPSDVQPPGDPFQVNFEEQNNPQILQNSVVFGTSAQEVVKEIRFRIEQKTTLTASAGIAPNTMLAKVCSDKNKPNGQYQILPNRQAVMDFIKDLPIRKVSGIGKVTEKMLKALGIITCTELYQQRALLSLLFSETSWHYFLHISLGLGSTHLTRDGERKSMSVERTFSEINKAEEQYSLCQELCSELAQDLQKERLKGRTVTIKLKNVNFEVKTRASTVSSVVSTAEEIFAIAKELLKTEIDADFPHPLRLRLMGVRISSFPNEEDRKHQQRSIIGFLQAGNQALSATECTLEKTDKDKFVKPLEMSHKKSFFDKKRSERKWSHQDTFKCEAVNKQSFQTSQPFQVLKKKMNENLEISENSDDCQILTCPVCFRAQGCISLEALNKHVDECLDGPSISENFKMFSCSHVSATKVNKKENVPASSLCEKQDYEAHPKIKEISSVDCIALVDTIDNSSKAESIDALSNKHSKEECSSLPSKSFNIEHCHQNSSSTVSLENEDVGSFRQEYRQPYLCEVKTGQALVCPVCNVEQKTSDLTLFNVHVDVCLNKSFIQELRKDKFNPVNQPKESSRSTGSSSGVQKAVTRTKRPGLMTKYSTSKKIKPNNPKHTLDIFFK
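First, compounds were pin-transferred onto 10 nM Pol kappa. After 15 min at room temperature, substrate was added to 50 nM final. Fluorescence was then measured kinetically at 0 and 10 min.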
Pol eta inh: qHTS for Inhibitors of Polymerase Eta; recombinant Pol eta, fluorescent DNA replication assay; Potency, µM (highest dose often 114 µM), inactives show top-dose activity change, negative = inhibition, actives largely listed as inhibitors; 390,000 tested, 1.2% active; also: potency is read from the fitted curve at half-maximal effect; % is scaled to controls: 0 for no effect and ±100 for the full control effect
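Fluorescent replication assay: 50 nM final substrate added after a 15 min room-temperature compound preincubation with 10 nM enzyme. Signal taken at 0 min and again at 10 min.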
PI5P4Ka inh: qHTS for Inhibitors of phosphatidylinositol 5-phosphate 4-kinase (PI5P4K); PI5P4Kalpha enzyme, ADP-Glo luminescence, 60 min; hits give low values; Phosphatidylinositol 5-phosphate 4-kinase type-2 alpha (Homo sapiens), P48426; max response, %; 330,000 tested, 1.2% active; active = max response of -50% or lower; inconclusive = between -30% and -50%; inactive = -30% or higher; also: value at the top dose of about 77 µM; % is scaled to controls: 0 for no effect and ±100 for the full control effect
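Enzyme plus substrate dispensed, test compounds pinned in, then ATP (5 microM final) added. After 60 min at RT, ADP-Glo reagent 1 for 45 min and reagent 2 for 30 min preceded luminescence imaging.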
POLB inh: qHTS Assay for Inhibitors of DNA Polymerase Beta; Pol beta primer extension/strand displacement, fluorescence kinetic; Potency, µM (series often up to 114 µM), without a hit: at the highest dose activity change, negative = inhibition, actives largely listed as inhibitors; AID 485314, 2010; 340,000 tested, 1.3% active; P06746; also: potency is read from the fitted curve at half-maximal effect; % is scaled to controls: 0 for no effect and ±100 for the full control effect
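Pol beta (10 nM) was preincubated with compound for 15 min at room temperature. The reaction was then started with 50 nM substrate and read immediately and after a further 10 min at room temperature.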
POLI inh: qHTS for Inhibitors of Polymerase Iota | 390,000 tested, 1% active | Potency, µM (highest dose often 115 µM), without a hit: at the top dose activity, negative = inhibition, usual class: inhibitors | Pol iota fluorescent replication assay, 10 min; also: potency is read from the fitted curve at half-maximal effect
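Fluorescent replication assay read twice, at 0 min and 10 min after adding 50 nM (final) substrate. Enzyme (10 nM) and compounds were first incubated 15 min at room temperature; enzyme-free buffer wells were negative controls.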
* hit, by the source's call; u = inconclusive; x = not tested or not shown; ! = a repeat was not active; [ ] = remark or other dose. Unless noted, calls follow the shape of the dose curve; as a rule, active = well fitted inhibition curve with a large enough effect; inconclusive = small, poorly fitted or top-dose-only effect, or another doubt; inactive = no such curve, though single readings can be large or run the other way.

SMILES	ALOX12 inh	POLK inh	Pol eta inh	PI5P4Ka inh	POLB inh	POLI inh
COc1cc(OC)cc(C(=O)OCc2nc3ccccc3o2)c1	18.5%	x	x	x	x	x
Cc1ccc(NC(=O)CS(=O)CC(=O)Nc2ccc3c(c2)OCO3)cc1Cl (centres undefined)	31.0%	-28.6%	u	-22.3	50.1µM*	u
Cc1cc(C)c(NC(=O)CC2CCCC2)c(C)c1	-3.4%	x	x	x	x	x
O=C(O)[C@@H]1[C@H]2C[C@H]3c4[nH]c5ccccc5c4CCN3C[C@@H]2CC[C@@H]1O	209.6%	u	79.4µM*	0.2	x	u
Oc1ccc2ccccc2c1SSc1c(O)ccc2ccccc12	1.72µM*	-0.2%[60.1 µM]	x	x	x	x
O=C(CCC(=O)c1ccc2c(c1)CCC2)Nc1ccc2c(c1)CCC2	38.5%	x	x	x	x	x
N#Cc1ccc(N=c2ssnc2Cl)cc1	-62.0%	-2.3%	-8.9%	-91.0*	16.7%	u
CC1=Nc2cc(C(=O)NC3CCCC3)ccc2Sc2ccc(Br)cc21	0.5%	-11.3%	-12.2%	x	20.5%	8.3%
C=CCSc1ncc(C(=O)OCC)c(N)n1	4.8%	-2.2%	3.7%	5.5	12.4%	-3.7%
Cc1ccc(-c2cnc(CCC(=O)NC(C)c3ccco3)o2)cc1 (centres undefined)	9.3%	x	x	x	x	x
CCC(N)(CC)c1cn(CC2CCCN(S(C)(=O)=O)C2)nn1 (centres undefined)	20µM*	x	x	x	x	x
Cc1ccc(-c2csc(NC(=O)c3ccc([N+](=O)[O-])o3)n2)cc1	18.8%	0.5%	79.4µM*	-15.5	1.0%	-6.6%
Cc1ccc(N(C(=O)C23CC4CC(CC(C4)C2)C3)C2C=CS(=O)(=O)C2)cc1 (centres undefined)	-45.3%	x	x	x	x	x
COc1ccc(-c2csc(C(C#N)=C(O)CSc3nccn3C)n2)cc1OC	-26.7%	-24.6%	44.7µM*	2.1	x	14.1µM*
N#C/C(=C/c1ccc(OC(F)F)cc1)C(N)=S	31.6µM*	x	x	x	x	x
COc1ccc(C(=O)COc2ccc3c(c2)OCO3)cc1OC	44.7µM*	x	x	x	x	x
OCC1CN(c2ncccn2)CC12CCN(Cc1cccc3[nH]ccc13)CC2 (centres undefined)	167.5%	x	x	x	x	x
COc1ccc(Nc2nnc(-c3ccc(C)c(S(N)(=O)=O)c3)c3ccccc23)cc1	-15.7%	-27.1%	-14.4%	x	u	-12.7%
COc1ccc(NC(=O)CSc2ccc(-c3sc(C)nc3C)nn2)cc1OC	0.0%	-18.2%	-7.3%	-5.4	25.1µM*	u
CC(=O)N(C)/C=C1\Sc2ccccc2C1=O	35.5µM*	-7.9%	-13.4%	-6.3	35.8%	-4.8%
Oc1c(Br)cc(Br)cc1/C=N/Nc1ccc(Cl)nn1	0.6%	-8.4%	-13.9%	0.2	-1.0%	-19.1%
Cc1cc(C(=O)O)ccc1-c1ccc(/C=C2\NC(=O)N(Cc3ccccc3Cl)C2=O)o1	x	22.4µM*	4.47µM*	-67.4*	14.1µM*	5.62µM*
COc1cc(/C=N/N=C2/SCC(=O)N2c2ccc(O)cc2)ccc1O	2.2%	-8.2%	-1.9%	-50.1*	0.8%	81.3%
CCn1cc(S(=O)(=O)N2CCC[C@H](n3c(=O)n(CC4CC4)c4cccnc43)C2)cn1	26.7%	x	x	x	x	x
COc1ccc(S(=O)(=O)N2CCN(Cc3cc(OC)c(O)c(OC)c3)CC2)cc1	0.562µM*	4.4%	5.1%	2.1	-0.3%	-18.8%
SMILES	ALOX12 inh	POLK inh	Pol eta inh	PI5P4Ka inh	POLB inh	POLI inh
O=C(CNS(=O)(=O)c1c(Cl)cccc1Cl)OCC(=O)c1ccc[nH]1	-0.8%	u	44.7µM*	-50.8*	u	15.8µM*
O=C(Cc1ccccc1)N/N=C/c1ccc(OCC(=O)Nc2ccccc2)cc1	u	-8.8%	u	-6.8	28.2µM*	-10.9%
CCc1ccc(-c2nc(SC(C(=O)N3CCCC3)c3ccccc3)n[nH]2)cc1 (centres undefined)	-28.1%	x	x	x	x	x
Cc1ccc(Oc2ccc(NC(=O)c3n[nH]c(=O)c4ccccc34)cc2)cc1	-4.1%	x	x	x	x	x
CCOc1cc(/C=N/O)ccc1OCc1ccc(Cl)cc1	-45.7%	x	x	x	x	x
CCc1ccc(Nc2n[n+](-c3ccccc3)c(-c3cc(OC)c(OC)cc3Br)s2)cc1	39.8µM*	-5.1%	-3.1%	-19.4	16.6%	u
Cc1ccc(NC(=O)C(=Cc2ccc(C(=O)O)cc2)C(=O)Nc2ccc(C)cc2C)c(C)c1	x	7.9%	79.4µM*	1.2	-25.3%	12.6µM*
COc1ccc2nc3cc(Cl)ccc3c(Nc3cc(C(C)C)c(O)cc3C)c2c1	u	-3.0%	-14.5%	u	-9.7%	37.0%
COc1ccc(Oc2coc3cc(OC(=O)c4ccccc4)ccc3c2=O)cc1	21.0%	x	x	x	x	x
O=C(NCCN1CCCCCC1)C1CCC1	24.1%	x	x	x	x	x
Cc1nc2ccn(Cc3cccs3)c(=O)c2cc1C(=O)NCc1ccc(Br)cc1	u	-0.6%	-1.9%	x	-12.1%	u
O=C1OC(c2ccc(Cl)cc2)=N/C1=C\C=C\c1ccco1	u	u	18.4%	-1.1	28.2µM*	u
O=C(N/N=C/c1ccco1)c1cc(-c2cccc3ccccc23)n[nH]1	18.5%	-13.9%	-7.6%	x	u	-13.6%
COc1ccc(-c2onc3ccc(Br)cc23)cc1	-24.6%	-20.0%	-9.0%	1.7	-0.5%	22.0%
N#Cc1cc2c(nc1N1CCN(C(C(=O)O)c3c[nH]c4cc(CO)ccc34)CC1)CCCC2 (centres undefined)	-25.5%	x	x	x	x	x
O=C(O)c1ccc(/C=N/n2cc(-c3ccccc3)[nH]c2=S)cc1	44.7µM*	4.0%	-18.0%	-4.5	2.4%	27.4%
N#C/C(C(=O)CCl)=C(/c1ccc(F)cc1)N1CCOCC1	22.4µM*	x	x	x	x	x
Cc1cccc(NC(=O)Cn2nnc(C(=O)NCc3cccs3)c2N)c1C	0.0%	-27.2%	-9.8%	4.4	0.2%	6.4%
Cc1ccccc1CN1CCN(c2oc(C3CC3)nc2C#N)CC1	-2.0%	x	x	x	x	x
COc1cc(/C=C/C(=O)OCCOc2ccc(Cl)cc2)ccc1O	20µM*	x	x	x	x	x
COc1ccc(C2C(C(C)=O)=C(C)N=c3s/c(=C\c4ccco4)c(=O)n32)c(OC)c1 (centres undefined)	u	-32.0%	2.3%	-0.6	35.5µM*	u
Cc1nnc(SCC(=O)NC2CCCCC2)n1N	-14.0%	-9.8%	-3.2%	-4.9	x	8.5%
CCOC(=O)c1cc2cc(C(=O)O)ccc2[nH]1	15.8µM*	x	x	x	x	x
CCCn1c(N)c(N(CCOC)C(=O)c2cc(Cl)nc3ccccc23)c(=O)[nH]c1=O	-19.0%	-5.8%	-18.6%	-5.0	x	5.8%
CCOC(=O)N1CCN(Cc2ccc(O)c3ncccc23)CC1	25.1µM*	-8.6%	2.8%	4.7	2.7%	45.8%

Screening results deposited in PubChem BioAssay by National Center for Advancing Translational Sciences (NCATS).
